# SENP8 block-1: blocks human SENP8 cleavage of Nedd8 substrate; recombinant SENP8, Nedd8 substrate fluorescence; Q96LD8; actives 0.64% (n = 360,000); inhibition, % at 20 µM; in the data active means inhibition mostly above about 40%, no sharp cut-off; inactive means mostly below about 27%
# Target sequence (Q96LD8 whole entry, looked up): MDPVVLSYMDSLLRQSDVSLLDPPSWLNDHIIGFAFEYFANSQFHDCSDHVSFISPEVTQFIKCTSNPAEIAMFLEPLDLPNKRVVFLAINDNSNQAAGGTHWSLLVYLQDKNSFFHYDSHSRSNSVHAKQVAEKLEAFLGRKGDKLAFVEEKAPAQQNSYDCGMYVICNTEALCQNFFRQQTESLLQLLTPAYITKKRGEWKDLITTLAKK
# SENP8 block-2: inhibitors of human SENP8 protease | Q96LD8 | purified SENP8, Z-RLRGG-aminoluciferin cleavage, luminescence | inhibition, % at 10 µM | actives 1.2% (n = 330,000); in the data active means inhibition above about 50%
# SENP6 block: inhibitors of human SENP6 protease; Q9GZR1; inhibition, % at 10 µM; actives 1.8% (n = 330,000); AID 2599; Recombinant SENP6 catalytic domain, aminoluciferin luminescence;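 active means inhibition above about 50% at the single tested dose, limit read from the data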;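 further: plate controls were DMSO wells with enzyme for no effect and DMSO wells lacking enzyme for full effect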
# C8 TRAIL sens: sensitizes caspase-8 expressing cells to TRAIL; NB7+C8 cells + TRAIL, ATPlite viability luminescence; inhibition (viability loss, TRAIL sensitization), % at 10 µM; actives 1% (n = 360,000);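 active means compounds causing at least 50% loss of cell viability in the single-dose screen, relative to plate controls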
# SENP7 block: blocks the human protease SENP7; Q9BQF6; recombinant SENP7, Z-RLRGG-aminoluciferin luminescence, 40 min; inhibition, % at 5 µM; actives 1.5% (n = 330,000);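 active means inhibition above about 50% at the single test dose, limit read from the data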;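 further: plate controls were DMSO with enzyme for no effect and no enzyme buffer wells for full effect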
# Target sequence (Q9BQF6 706-1050 limits assumed): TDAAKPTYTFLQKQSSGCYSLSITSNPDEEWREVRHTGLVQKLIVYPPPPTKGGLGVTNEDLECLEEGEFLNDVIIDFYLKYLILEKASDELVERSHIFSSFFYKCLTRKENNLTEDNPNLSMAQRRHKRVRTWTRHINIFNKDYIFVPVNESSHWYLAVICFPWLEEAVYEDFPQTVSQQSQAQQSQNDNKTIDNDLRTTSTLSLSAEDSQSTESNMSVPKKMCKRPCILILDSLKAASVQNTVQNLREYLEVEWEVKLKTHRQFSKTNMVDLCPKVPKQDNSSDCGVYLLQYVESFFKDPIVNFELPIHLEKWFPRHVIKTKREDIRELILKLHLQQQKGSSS
# PPC-1+TRAIL kill: PPC-1 cancer cell killing with TRAIL present; PPC-1 cells + TRAIL, ATPLite viability luminescence; cell killing (% activity), % at 4 µM or 5 µM; actives 0.41% (n = 220,000); AID 1443;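 active means cell killing above 50% in the first pass at 4 µM, then a duplicate retest at 5 µM averaging 50% or more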;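 further: plate controls were cells with TRAIL plus DMSO for no effect and medium-only wells lacking cells for full effect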
# * = called active by the depositor; i = inactive; . = no result given. Shown are actives, neighbours in structure and some others; about 3% of the full set was active somewhere.
SMILES,SENP8 block-1,SENP8 block-2,SENP6 block,C8 TRAIL sens,SENP7 block,PPC-1+TRAIL kill
O=S(=O)(Nc1ccc(-c2nc3cccnc3s2)cc1)c1ccccc1F,-468,66*,83*,9,38,2
COc1ccc(OC)c(Nc2nc(-c3sc(NC(=O)c4ccccc4)nc3C)cs2)c1,.,52*,67*,.,53*,4
CCc1ccc(C2=NN(C(=O)OC)C(O)(C(F)(F)F)C2)cc1 (configuration not stated),11,14,20,55*,25,35
CCCCCCOc1ccc(C(=O)O)cc1,15,0,6,1,5,7
CC(=O)c1cccc(-c2ccnc3c2CC(C(=O)Nc2cccc(NS(C)(=O)=O)c2)O3)c1 (configuration not stated),4,.,.,76*,.,.
CCc1ccc(NC(=S)Nc2ccc(S(=O)(=O)Nc3ncccn3)cc2)cc1,19,-1,-13,18,-2,-13
COc1ccc(N(C(=O)CCl)C(C(=O)NC2CCCCC2)c2cccnc2)cc1 (configuration not stated),13,-1,-8,94*,-2,22
CC(=O)Nc1cc(OC(C)=O)c2nonc2c1OC(C)=O,33,70*,82*,-14,92*,11
CCOc1ccc2nc(NC(=O)c3cnc(C)cn3)sc2c1,8,-6,-25,25,-5,20
Oc1c(C=Nc2ccc(Cl)cn2)sc2ccccc12,-110,28,66*,44,57*,5
CCOc1cc(-c2nc(-c3ccccc3OC)no2)cc(OCC)c1OCC,6,-10,-12,17,-12,15
COc1cc(C(=O)O/N=C(\N)c2cccc([N+](=O)[O-])c2)cc(OC)c1OC,24,3,-19,12,2,15
CCN(Cc1ccccc1)c1ccc(/C=C(\C#N)c2ccccn2)cc1,4,7,43,8,35,28
Nc1nc(N)c2cc(CNc3ccc(Cl)c(Cl)c3)ccc2n1,-152,.,.,95*,.,.
CN(C)S(=O)(=O)c1ccc(NC(=O)C2CC(=O)N(Cc3ccccc3Cl)C2)cc1 (configuration not stated),6,-1,-11,-7,-11,.
CC(/C=C/c1ccc(N(C)C)cc1)=N\N=C(/N)SC1CC(=O)N(c2ccc(C(=O)O)cc2)C1=O (configuration not stated),-152,-9,5,46,2,54*
Cc1csc(NC(=S)NC(=O)c2ccccc2)n1,16,18,35,72*,15,.
COc1ccc(Cl)c(NC(=O)C/C(C)=N/NC(=O)CCc2ccccc2)c1,19,1,8,-10,-12,.
COc1ccc(/C(N)=N/OC(=O)c2cccc([N+](=O)[O-])c2C)cc1,19,-7,-9,65*,-3,13
Cc1cccc(N=C2NC(=O)/C(=C\c3cccs3)S2)c1,1,6,49,-15,1,29
Cc1cc(NC(=O)C(C)SCC(=O)Nc2ccccc2C(C)(C)C)no1 (configuration not stated),0,2,5,3,-2,.
CC(OC(=O)C1CCN(S(=O)(=O)c2ccc(F)cc2)CC1)C(=O)NC1CCCCC1C (configuration not stated),17,-6,-13,-3,-5,.
COc1ccc(/C(C)=N/N2C(=O)c3ccccc3NC2c2ccc(O)c(OC)c2)cc1 (configuration not stated),-460,1,8,4,3,17
CCN(CC)CCC(=O)N1C/C(=C/c2ccccc2)C(=O)/C(=C\c2ccccc2)C1,10,.,.,93*,.,.
O=C(N/N=C/c1ccc(Cl)cc1)C1CC12CCC2 (configuration not stated),3,1,-8,-2,1,14
SMILES,SENP8 block-1,SENP8 block-2,SENP6 block,C8 TRAIL sens,SENP7 block,PPC-1+TRAIL kill
CCOC(=O)CN1C(=O)CN(c2ccc(C)c(C)c2)C1=O,18,4,0,6,5,10
COc1cccc(/C=N/NC(=O)c2cc(-c3cccn3C)n[nH]2)c1O,-4,2,4,55*,-9,30
Cc1ccc(S(=O)(=O)N2CCC(C(=O)NNC(=O)c3cccnc3)CC2)cc1,15,2,-2,8,-4,14
COc1ccc(C(=O)Nc2ccccc2C(=O)Nc2ccncc2)cc1,-342,0,8,65*,5,.
Cn1cccc1/C=C1\SC(=S)N(NC(=O)c2ccccc2O)C1=O,47*,7,-19,-15,0,3
COc1ccc(S(=O)(=O)N2CCN=C2SCc2cccc(C)c2)cc1,5,-1,4,3,-10,.
Cc1ccc(Nc2nc(N)c([N+](=O)[O-])c(N3CCC(C)CC3)n2)cc1C,24,-14,-18,-13,2,17
Cc1nc(N)nc(N)c1CCCc1ccc(Cl)c(Cl)c1,-16,-8,-6,73*,5,.
O=[N+]([O-])c1ccc2oc(C3CCCCC3)nc2c1,15,4,-24,9,4,3
O=[N+]([O-])c1ccc(O)c(C=NN2CCCCC2)c1,26,.,.,-19,.,.
COc1cccc(NC(=O)CSc2nnc(-c3ccc(C)cc3)o2)c1,8,-9,7,14,-12,57*
Cc1ccc(-c2cc(C(=O)N/N=C/c3ccc([N+](=O)[O-])o3)c3ccccc3n2)o1,-413,9,8,68*,11,.
CSc1ccccc1C(=O)Nc1ccc2c(c1)OCCO2,22,-20,12,6,18,5
COc1ccc(C(=O)Nc2ccccc2C(=O)N/N=C/c2ccco2)cc1,-66,2,5,84*,9,50
CC(=O)NCCNc1nc2cc(-c3cccc(Cl)c3)sc2c(=O)n1C,-132,.,.,-4,.,.
CCc1ccc(/C=C\C(=O)N2CCc3ccccc3C2)cc1,27,47,61*,7,45,7
O=[N+]([O-])c1c(Nc2ccccc2O)ccc2nonc12,19,-1,-7,-3,0,.
C#CCOCCOCCOCCNc1nc(N2CCN(C(=O)CCCCCCCCCCNC(=O)[C@H](CCCCN)n3cc(CCO)nn3)CC2)nc(N2CCN(C(=O)CCCCCCCCCCNC(=O)[C@H](CCCN=C(N)N)n3cc(C[C@@H](C)CC)nn3)CC2)n1,16,-16,-38,0,1,.
COc1cc(/C=C2/C(=O)N(c3ccc(C)c(C)c3)N=C2C)cc([N+](=O)[O-])c1O,20,-5,4,-9,3,.
O=C(Cn1nnc(-c2ccccc2)n1)N/N=C/c1cccc([N+](=O)[O-])c1O,27*,6,-7,5,5,-5
O=C(Nc1ccc(N=Nc2ccccc2)cc1)c1ccccc1Cl,51*,-23,-2,-2,2,14
O=C(CNCC1CCCCC1)Nc1ccc(OC(F)(F)F)cc1,28,0,-8,16,-5,7
COc1ccc(NC(=O)CSc2ncccc2C(=O)OC(C)C)cc1OC,12,11,-2,8,-7,2
Cc1ccc(-c2nnc(NC(=O)c3ccco3)o2)c(C)c1,-6,-10,-12,55*,-11,.
Cc1sc(NC(=O)C2C3CCC(O3)C2C(=O)O)nc1-c1ccc(CC(C)C)cc1 (configuration not stated),12,4,56*,12,14,30
COc1cccc(NC(=O)Cc2nnc(SCC(=O)NC3CCCCC3)n2C)c1,12,-6,-22,-13,-8,.
Cc1cc(C)c(C)c(S(=O)(=O)N[C@@H](C)C(=O)OCC(N)=O)c1C,18,4,-17,1,1,-13

# Source: PubChem BioAssay
